Screening results: PubChem BioAssay, National Center for Advancing Translational Sciences (NCATS)
Sfp PPTase inh: qHTS Assay for Inhibitors of Bacillus subtilis Sfp phosphopantetheinyl transferase (PPTase); Potency, µM, inactives show largest response in the series, negative = inhibition, most hits filed as inhibitors; Biochemical Sfp PPTase activity, qHTS; AID 1490, 2009; actives 3.5% (n = 310,000); 4'-phosphopantetheinyl transferase ffp (Bacillus subtilis), Q9F4F7;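 further: the enzyme is Sfp with the accession as filed and its product quenches rhodamine fluorescence; potency means the concentration at half of the fitted maximal effect; 0% = enzyme reaction without inhibitor and -100% = no enzyme wells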
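Fluorescence-quenching assay with 15 nM Sfp, 5 uM rhodamine-CoA and 12.5 uM BHQ-2-labelled ybbR peptide in pH 7.6 Hepes/MgCl2 buffer. Enzyme was pre-incubated with compound for 15 min at room temperature. Rate was taken from the 30-min fluorescence change (525/598 nm).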
ALDH1A1 inh: qHTS Assay for Inhibitors of Aldehyde Dehydrogenase 1 (ALDH1A1); actives 7.3% (n = 220,000); Potency, µM (titrated, usually from 75.3 µM), for inactives: top-dose activity, negative = inhibition, hits mostly inhibitors; Aldehyde dehydrogenase 1A1 (Homo sapiens), P00352; AID 1030, 2008; Purified ALDH1A1, NADH fluorescence, propionaldehyde substrate; active means well fitted inhibition curve with a large enough effect, not every such curve was filed as active; inconclusive means small, poorly fitted or top-dose-only effect, or another doubt; inactive means no such curve, though single readings can be large or run the other way;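 further: potency means the concentration at half of the fitted maximal effect; plate controls were no enzyme wells and a reference inhibitor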
Target sequence (P00352 whole entry, looked up): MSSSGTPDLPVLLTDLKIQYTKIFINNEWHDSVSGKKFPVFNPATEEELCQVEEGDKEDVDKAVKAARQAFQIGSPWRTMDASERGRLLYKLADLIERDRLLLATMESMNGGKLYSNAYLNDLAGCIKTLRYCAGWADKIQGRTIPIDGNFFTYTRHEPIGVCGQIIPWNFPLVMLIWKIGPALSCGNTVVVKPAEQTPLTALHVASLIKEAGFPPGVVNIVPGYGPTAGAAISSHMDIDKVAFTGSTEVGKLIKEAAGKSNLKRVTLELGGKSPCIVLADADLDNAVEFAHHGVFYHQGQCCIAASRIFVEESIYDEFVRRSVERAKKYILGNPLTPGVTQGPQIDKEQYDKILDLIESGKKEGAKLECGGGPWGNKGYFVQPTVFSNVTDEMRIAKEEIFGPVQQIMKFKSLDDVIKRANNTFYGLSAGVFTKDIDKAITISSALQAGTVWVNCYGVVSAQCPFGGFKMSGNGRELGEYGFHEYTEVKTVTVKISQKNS
LMNA splice mod: qHTS Assay for Modulators of Lamin A Splicing; HeLa LMNA splicing GFP/RFP minigene ratio, 48 h; Potency, µM (top dose mostly 46.1 µM), for the others: top-dose ratio change, negative = inhibition, actives largely listed as inhibitors; actives 0.01% (n = 200,000); AID 1487, 2009; active means well fitted inhibition curve with a large enough effect in the signal ratio, with a control signal flat, not every such curve was filed as active; inconclusive means small, poorly fitted or top-dose-only effect, or effect the other way, or a change in a side signal; the % refers to the signal ratio; further: potency means the concentration at half of the fitted maximal effect; on the % scale 0 is the no-effect control and ±100 the full control effect
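S3 HeLa cells stably expressing lamin A-EGFP splicing minigene plus DsRed2, 600 cells/well, 48 h compound exposure at 37C. Laser-scanning cytometry; analysed as GFP (500-530 nm)/RFP (575-640 nm) total intensity ratio; 0.5% DMSO vehicle.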
miR-21 act: qHTS Assay for Modulators of miRNAs and/orActivators of miR-21; AID 2288, 2010; 340,000 tested, under 10 active; Potency, µM (series often up to 38.3 µM), without a hit: at the highest dose activity change, positive = activation, actives largely listed as activators; HeLa miR-21 FLuc reporter, luciferase, 48 h;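 further: % of control where 0% means no effect; miR-21 action dims this reporter so a rising signal means less miR-21 action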
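Compounds were titrated across several concentrations (up to approximately 40 uM) and incubated 48 hours with HeLa miR-21-FLuc reporter cells (miR-21 target sequence downstream of FLuc, endogenous miR-21). Readout was firefly luciferase luminescence after lytic detection reagent.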
KDM4E inh: qHTS Assay for Inhibitors of Human Jumonji Domain Containing 2E (JMJD2E) | Lysine-specific demethylase 4E (Homo sapiens), B2RXH2 | Potency, µM (top dose mostly 57.1 µM), for the others: at the top dose activity change, negative = inhibition, hits mostly inhibitors | JMJD2E catalytic domain, FDH-coupled NADH fluorescence (FDH is formaldehyde dehydrogenase) | actives 1.6% (n = 230,000); active means well fitted inhibition curve with a large enough effect, not every such curve was filed as active; inconclusive means small, poorly fitted or top-dose-only effect, or another doubt; inactive means no such curve, though single readings can be large or run the other way;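 further: potency means the concentration at half of the fitted maximal effect; 0% = wells with enzyme and -100% = buffer wells without enzyme; nearly all actives have a fitted effect of over 50% in size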
G9a inh: qHTS Assay for Inhibitors of Histone Lysine Methyltransferase G9a; actives 8.8% (n = 350,000); G9a H3K9 monomethylation, AlphaScreen, 2 h; Histone-lysine N-methyltransferase EHMT2 (Homo sapiens), Q96KQ7; Potency, µM (titrated, usually from 102 µM), for the others: at the highest dose activity, negative = inhibition, actives largely listed as inhibitors; further: potency means the concentration at half of the fitted maximal effect; on the % scale 0 is the no-effect control and ±100 the full control effect; nearly all actives have a fitted effect of over 75% in size
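Step 1: enzyme (final 20 nM) with compound, 15 min RT. Step 2: substrate peptide 500 nM and SAM 20 uM, 2 h RT. Step 3: anti-H3K9me1 antibody and AlphaScreen beads, 10 min, then plate read.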
Numbers without * were called inactive; i = inactive; ? = inconclusive; . = no result shown; [ ] = another dose, or the depositor's remark. A selection: hits, their analogues and other compounds. The true share with any hit is near 13%. Unless noted, the call rests on the fitted dose curve; in most records, active means well fitted curve in the direction sought with a large enough effect; inconclusive means small, poorly fitted or top-dose-only effect, or another doubt; inactive means no such curve, though single readings can be large; an effect the other way counts as inactive or inconclusive.

SMILES	Sfp PPTase inh	ALDH1A1 inh	LMNA splice mod	miR-21 act	KDM4E inh	G9a inh
COC(=O)N/N=C/c1cc(C)n(-c2ccc(Br)cc2)c1C	-9%	?	.	-4%	25µM*	.
CCN(CC)c1ccc(/C=N/NC(=O)OC(C)(C)C)cc1	-16%	.	.	-36%	?	50µM*
Cc1cccc(C2c3[nH]c4ccccc4c3CCN2C(=O)c2noc3c2CCCC3)n1 (stereo not drawn)	6%	-13%	.	-3%	-1%	?
CC(C)C[C@H](NC(=O)[C@@H]1Cc2ccccc2CN1)C(=O)Nc1ccc(C(C)C)cc1	1%	.	.	-15%	.	28µM*
CC(C)(C)c1ccc(OCC(O)CN2CCN(c3ccccn3)CC2)cc1 (stereo not drawn)	15%	.	.	-4%	.	50µM*
Brc1ccccc1OCCN1CCOCC1	?	.	.	-5%	.	25µM*
O=C(NC(=S)NNC(=O)c1cc2ccccc2cc1O)c1ccco1	9%	?	?	11%	18µM*	.
Cc1ccc(C(=O)OCn2ncc(Cl)c(Cl)c2=O)cc1	?	1.4µM*	?	?	5%	8%
CCOC(=O)CSc1nnc(CSc2nc(C)cc(C)n2)n1Cc1ccco1	20µM*	0%	1%	-1%	6%	?
O=S(=O)(c1ccc(F)cc1)N1CCC2(CC1)OCCN2S(=O)(=O)c1cccs1	.	.	.	.	.	4%[0.501 µM]
Cc1cc(-c2ccco2)c(C#N)c2nc3ccccc3n12	50µM*	?	-6%	-24%	?	13µM*
COc1cc2c(=O)n(Cc3ccccc3)c(=O)n(CC(=O)NCc3ccco3)c2cc1OC	-16%	1.4µM*	-16%	8%	?	24%[12.7 µM]
C(=N\n1cnnc1)/c1cccs1	2%	14%	3%	-1%	-11%	12%[12.7 µM]
CCC(C)(C)n1nnnc1C(c1cc2cc(C)ccc2[nH]c1=O)N1CCCc2ccccc21 (stereo not drawn)	20µM*	-2%	13%	-4%	-8%	4%[12.7 µM]
N#CCCN(Cc1cccnc1)C(=S)NC(=O)c1ccc(S(=O)(=O)N2CCCC2)cc1	2%	14µM*	-18%[46 µM]	-3%	-10%	28µM*
COc1ccccc1NC(=O)c1ccc2[nH]c(C)c(C)c2c1	-1%	.	.	-78%	.	4%
Cn1cccc1Cc1nnc(SCC(=O)NC2CCCC2)n1-c1ccc(F)cc1	-20%	?	10%	0%	?	71µM*
CN(C)CC/C=C1\c2ccccc2COc2ccc(CC(=O)O)cc21	2%	.	?	.	.	23%[59 µM]
COc1ccc(NC(=O)CCc2c(C)nc3c(c2C)c(=O)n(C)c(=O)n3C)cc1OC	.	.	.	1%	.	3%[59 µM]
Cc1cccc(NC(=O)c2c(NC(=O)c3ccccc3)sc3c2CCC3)c1	.	.	.	-23%	.	36%[59 µM]
O=[N+]([O-])c1cc(S(=O)(=O)C(F)(F)F)ccc1N1CCN(c2ccccc2)CC1	2%	1%	?	-1%	-1%	20µM*
COCCn1c(SCC(=O)c2ccc(F)cc2)nc2cc(C(=O)NC3CCCC3)ccc2c1=O	.	.	.	1%	.	8%[59 µM]
O=[N+]([O-])c1ccc(N=Nc2ncc[nH]2)cc1	-25%	.	.	?	.	?
CC1Cc2ccccc2N1Cc1nc2cc(C(F)(F)F)ccc2c(=O)[nH]1 (stereo not drawn)	15%	?	?	5%	1%	?
CC(C)c1ccc(S(=O)(=O)c2nnn3c2nc(N2CCCC2)c2sccc23)cc1	.	.	.	-1%	.	4%[59 µM]
Cc1cccc(N2CCN(C(=O)COc3cccc4c3OC(C)(C)C4)CC2)c1C	?	-6%	-29%	25%	0%	45µM*
COc1cc(NS(=O)(=O)c2ccc(N/C=C(\C=O)c3nc4ccccc4o3)cc2)nc(OC)n1	9%	-15%	-8%	-7%	-5%	35µM*
